The values that follow come from PubChem BioAssay (NCATS).

Test [1] deals with Lysosomal acid glucosylceramidase (Homo sapiens) (UniProt P04062). Description: Glucocerebrosidase-p2 (AID 348; in the data active = potency below about 10 µM; also: potency is read from the fitted curve at half-maximal effect). To be noted: purified GBA, blue fluorogenic substrate, 40 min. The method, boiled down:
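Compounds titrated from 0.6 nM upwards against 0.2 nM enzyme in pH 5.9 citric acid/KH2PO4, taurocholate, tween-20; blue fluorogenic substrate 80 uM, 40 min room temperature, stopped and read Ex 365/Em 440 for AC50.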

Test [2] can be described thus: AP1 Signaling Pathway (AID 357). Also: % is scaled to controls: 0 for no effect and ±100 for the full control effect. To be noted: ME-180 AP-1-bla reporter, EGF-induced, beta-lactamase ratio, 5 h; at 7.69 µM (top of the series) unless noted. The procedure, abridged:
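ME-180 cells with beta-lactamase reporter under AP-1 response element, stimulated with EC50 EGF; compounds tested in titration series, 5 h at 37 °C. CCF4 substrate added 2.5 h at room temperature; 460/530 nm emission ratio gave %activity and AC50.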

Test [3] addresses Cytochrome P450 1A2 (Homo sapiens) (UniProt P05177). Description: p450-cyp1a2 (AID 410; calls by dose curve; also: potency is read from the fitted curve at half-maximal effect;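 as to activity change, negative = inhibition: -100% = full effect of reference inhibitor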). To be noted: recombinant CYP1A2, luciferin-ME demethylation, luminescence; series mostly up to 57 µM. The method, boiled down:
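20nM CYP1A2 with 100uM Luciferin-ME (at Km) in 100mM KPO4; compound preincubated 10 min, NADPH regeneration added, 60 min at room temperature. Luciferin quantified by luminescence after detection reagent; normalized to 57 uM furafylline.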

Test [4] in a line: NFAT Signaling Pathway (AID 444).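 Also: carbachol stimulus at about its EC50 of 1 µM final; % is scaled to controls: 0 for no effect and ±100 for the full control effect.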 The settings on record: Jurkat NFAT-bla M1, carbachol, beta-lactamase ratio, 5 h; at 7.69 µM (top of the series) unless noted. The procedure, abridged:
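Jurkat cells carrying an NFAT-driven β-lactamase reporter and co-transfected muscarinic M1 receptor were treated with compound plus carbachol (1 uM final, an EC50 level) for 5 h at 37 °C. CCF4 loading followed for 1 h at RT; 460/530 nm ratio gave %activity.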

Test [5] is described as follows: Stat Signaling Pathway (AID 446).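 Also: ME-180 cervical cancer cells given 40 pM IL-6 alongside compound; SIE-controlled beta-lactamase reporter measured as 460/530 nm FRET emission ratio; % is scaled to controls: 0 for no effect and ±100 for the full control effect.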 The settings on record: ME-180 (cervical carcinoma) SIE beta-lactamase reporter, IL-6 stimulated, 5 h; at 7.69 µM (top of the series) unless noted. The procedure, abridged:
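ME-180 cells carrying a SIE-driven beta-lactamase reporter are stimulated with 40 pM IL-6 for 5 h at 37C in the presence of compound. The 460/530 nm FRET substrate ratio is read after 2.5 h at RT. Data are normalised to 300 pM IL-6 and to 125 nM JAK inhibitor controls.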

For test [6], the target named is Glucocorticoid receptor (Homo sapiens) (UniProt P04150). The experiment in a line: GR-EFC Redistribution (AID 451; calls by dose curve; also: potency is read from the fitted curve at half-maximal effect). To be noted: CHO-K1 GR-EFC translocation, beta-gal luminescence, 2 h. The method, boiled down: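 CHO-K1 cells stably expressing nuclear-localized β-gal enzyme acceptor and GR fused C-terminally to the enzyme donor fragment; ligand-driven nuclear translocation restores β-gal by complementation. Compounds titrated up to 46 uM final, 2 h at 37 °C; luminescence read.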

Test [7] addresses Mitogen-activated protein kinase 10 (Mus musculus) (UniProt Q61831). Description: JNK3 AlphaScreen Assay (AID 530).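 Also: kinase came from lysate of stimulated human HepG2 cells; signal reports phosphorylation of biotinylated GST-cJun 1-79 at Ser73 with 10 µM ATP; % is scaled to controls: 0 for no effect and ±100 for the full control effect.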 The settings on record: JNK3 lysate, c-Jun phosphorylation; series mostly up to 57.1 µM. The procedure, abridged: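 Inhibitors reduce antibody binding to phosphorylated biotin-cJun, lowering AlphaScreen luminescence. Lysates from HepG2 cells pre-activated by IL-1beta plus TNF-alpha supplied JNK3; compounds were titrated.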
On the technique in general: Alpha assays give light when donor and acceptor beads are brought close together.

Test [8] concerns the target 3',5'-cyclic-AMP phosphodiesterase 4B (Homo sapiens) (UniProt Q07343). The experiment in a line: qHTS Assay for Inhibitors of PDE-IV (AID 607; active = well fitted activation curve with a large enough effect in the main read-out, with a control signal flat, not every such curve was filed as active; also: % of control where 0% means no effect). To be noted: HEK293 ACTOne CNG channel cells, membrane potential fluorescence; series mostly up to 22.9 µM. The procedure, abridged:
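HEK293 ACTOne cells with CNG channel (1000/well), endogenous PDE4; membrane potential dye, compounds up to 22.9 uM final. Fluorescence Ex 535/Em 590; RO 20-1724 (100 uM final) as reference.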
(qHTS replaces the single test concentration by a dilution series.)

In test [9] the target is Cytochrome P450 3A4 (Homo sapiens) (UniProt P08684). Description: qHTS Assay for Activators of Cytochrome P450 3A4 (AID 885; active = well fitted curve in the direction sought with a large enough effect; an effect the other way counts as inactive or inconclusive; also: nearly all actives have a fitted effect of over 65% in size). To be noted: recombinant CYP3A4, Luciferin-PPXE luminescence, 60 min; series mostly up to 57.1 µM. The procedure, abridged: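 Human CYP3A4 (20 nM) with Luciferin-PPXE at 25 uM (its KM) in 200 mM KPO4; 10 min compound preincubation, then NADPH regeneration and 60 min reaction at RT. Luciferin read by luminescence; normalized to 57 uM ketoconazole full inhibition.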

The target in test [10] is Cytochrome P450 2D6 (Homo sapiens) (UniProt P10635). The experiment in a line: qHTS Assay for Inhibitors and Substrates of Cytochrome P450 2D6 (AID 891; active = well fitted curve in the direction sought with a large enough effect; an effect the other way counts as inactive or inconclusive; also: potency is read from the fitted curve at half-maximal effect; nearly all actives have a fitted effect of over 60% in size). To be noted: recombinant CYP2D6, luciferin-ME EGE luminescence; series mostly up to 57.1 µM. The procedure, abridged:
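Human CYP2D6 (5 nM) with 30 uM Luciferin-ME EGE (at Km) in 100 mM KPO4, compound preincubated 10 min, then NADPH regeneration system for 60 min at room temperature. Luciferin read by luminescence; normalized to 1.43 uM quinidine.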

A short description of test [11]: qHTS Assay for Lipid Storage Modulators (AID 1519; calls by dose curve). The settings on record: Drosophila S3 cells, BODIPY lipid droplet/cell ratio, laser cytometry, cells loaded with oleic acid; for activity change, negative = inhibition: at 57.5 µM (top of the series). The procedure, abridged: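 Cells seeded at 5,000 per well were treated with compounds over a concentration series and loaded with oleic acid (400 uM, as added). Lipid droplet fluorescence (488 nm excitation, 500-530 nm channel) was read by laser-scanning cytometry and normalized to 20 uM Triacsin C.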

Test [12] in a line: Primary qHTS for small molecule stabilizers of the endoplasmic reticulum resident proteome: Secreted ER Calcium Modulated Protein (SERCaMP) assay (AID 1508630; active = well fitted curve in the direction sought with a large enough effect; an effect the other way counts as inactive or inconclusive; also: % is scaled to controls: 0 for no effect and ±100 for the full control effect). The settings on record: SH-SY5Y GLuc-SERCaMP (Gaussia luciferase released on ER calcium loss) secretion, thapsigargin, luminescence; series mostly up to 38.4 µM. The procedure, abridged: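 GLuc-SERCaMP-expressing SH-SY5Y cells, pretreated 16 h with compound, are challenged with thapsigargin to empty ER calcium stores; after 4 h, coelenterazine is added directly to the medium and luminescence is imaged.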

In test [13] the target is Cytochrome P450 2C19 (Homo sapiens) (UniProt P33261). Description: qHTS Assay for Inhibitors and Substrates of Cytochrome P450 2C19 (AID 899; active = well fitted curve in the direction sought with a large enough effect; an effect the other way counts as inactive or inconclusive; also: potency is read from the fitted curve at half-maximal effect; nearly all actives have a fitted effect of over 60% in size). To be noted: recombinant CYP2C19, luciferin-H EGE luminescence; series mostly up to 57.1 µM. The procedure, abridged: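 NADPH-dependent conversion of Luciferin-H EGE (10uM, at KM) by 5nM enzyme in 50mM KPO4, 60 min at 37C following 10 min compound preincubation. Stopped with luciferin detection buffer; luminescence read after 20 min.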

[14] abbreviates: measured here: cell count channel max response.
Setting [15] is: measured here: lipid channel max response.

Molecules are shown by their SMILES. Records with an inconclusive call do not appear. Calls of active or inactive are those of the source. Unless noted, calls follow the shape of the dose curve; as a rule, active = well fitted curve in either direction with a large enough effect (not every such curve was filed as active); inconclusive = small, poorly fitted or top-dose-only effect, or another doubt; inactive = flat fitted curve, though single readings scatter.

Sequence of Cytochrome P450 1A2 (Homo sapiens) (P05177 whole entry, looked up): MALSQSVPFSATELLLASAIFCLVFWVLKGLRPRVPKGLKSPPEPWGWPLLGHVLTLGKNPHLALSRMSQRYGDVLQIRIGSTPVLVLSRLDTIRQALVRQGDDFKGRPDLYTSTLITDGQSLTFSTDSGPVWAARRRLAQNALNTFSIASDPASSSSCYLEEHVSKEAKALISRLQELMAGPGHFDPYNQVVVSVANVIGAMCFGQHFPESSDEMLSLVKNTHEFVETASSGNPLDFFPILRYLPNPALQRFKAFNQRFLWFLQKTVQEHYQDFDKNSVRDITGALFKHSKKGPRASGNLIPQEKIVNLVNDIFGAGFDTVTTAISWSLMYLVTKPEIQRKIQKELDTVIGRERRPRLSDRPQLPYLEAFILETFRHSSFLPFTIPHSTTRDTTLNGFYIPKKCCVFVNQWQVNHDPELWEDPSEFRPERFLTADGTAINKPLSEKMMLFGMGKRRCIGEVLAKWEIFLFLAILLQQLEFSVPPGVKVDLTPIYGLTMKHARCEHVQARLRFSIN
Sequence of 3',5'-cyclic-AMP phosphodiesterase 4B (Homo sapiens) (Q07343 whole entry, looked up): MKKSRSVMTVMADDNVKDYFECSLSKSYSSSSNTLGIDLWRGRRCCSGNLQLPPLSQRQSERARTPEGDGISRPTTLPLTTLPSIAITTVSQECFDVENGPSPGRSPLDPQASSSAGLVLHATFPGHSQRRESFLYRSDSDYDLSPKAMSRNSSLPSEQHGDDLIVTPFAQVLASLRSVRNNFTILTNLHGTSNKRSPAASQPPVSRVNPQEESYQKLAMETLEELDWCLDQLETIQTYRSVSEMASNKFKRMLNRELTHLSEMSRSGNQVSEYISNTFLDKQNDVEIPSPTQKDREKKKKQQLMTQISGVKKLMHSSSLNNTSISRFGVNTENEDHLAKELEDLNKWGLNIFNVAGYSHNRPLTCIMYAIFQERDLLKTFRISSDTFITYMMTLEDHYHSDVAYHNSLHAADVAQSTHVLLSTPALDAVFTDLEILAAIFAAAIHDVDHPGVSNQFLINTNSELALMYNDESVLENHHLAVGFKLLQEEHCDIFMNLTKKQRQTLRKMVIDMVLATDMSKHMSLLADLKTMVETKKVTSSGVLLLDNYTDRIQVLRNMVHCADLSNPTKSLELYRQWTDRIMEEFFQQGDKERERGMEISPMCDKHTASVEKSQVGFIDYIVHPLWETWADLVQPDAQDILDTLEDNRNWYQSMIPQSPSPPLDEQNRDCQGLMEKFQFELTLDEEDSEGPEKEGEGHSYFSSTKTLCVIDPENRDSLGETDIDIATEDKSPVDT
Sequence of Glucocorticoid receptor (Homo sapiens) (P04150 whole entry, looked up, the tested form may be a part): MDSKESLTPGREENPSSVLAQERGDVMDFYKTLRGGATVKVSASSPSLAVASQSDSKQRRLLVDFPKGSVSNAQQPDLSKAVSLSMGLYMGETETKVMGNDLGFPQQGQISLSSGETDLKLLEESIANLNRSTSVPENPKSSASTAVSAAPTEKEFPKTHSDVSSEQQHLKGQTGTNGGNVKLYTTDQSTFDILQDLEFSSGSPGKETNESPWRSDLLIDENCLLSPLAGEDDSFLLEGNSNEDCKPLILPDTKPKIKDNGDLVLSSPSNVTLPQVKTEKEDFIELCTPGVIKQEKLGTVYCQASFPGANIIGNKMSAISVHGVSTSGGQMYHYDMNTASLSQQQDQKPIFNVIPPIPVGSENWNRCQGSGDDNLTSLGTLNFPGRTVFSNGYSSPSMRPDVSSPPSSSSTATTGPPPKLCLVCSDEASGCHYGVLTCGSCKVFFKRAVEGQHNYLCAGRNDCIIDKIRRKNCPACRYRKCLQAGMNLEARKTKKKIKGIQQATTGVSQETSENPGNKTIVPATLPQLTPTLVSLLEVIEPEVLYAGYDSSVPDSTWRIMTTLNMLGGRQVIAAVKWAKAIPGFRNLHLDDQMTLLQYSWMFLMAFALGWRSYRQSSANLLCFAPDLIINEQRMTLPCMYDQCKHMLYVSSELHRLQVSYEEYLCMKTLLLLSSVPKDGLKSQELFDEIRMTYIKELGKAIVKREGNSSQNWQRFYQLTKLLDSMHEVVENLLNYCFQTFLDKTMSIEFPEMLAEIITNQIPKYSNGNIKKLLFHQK
Sequence of Cytochrome P450 3A4 (Homo sapiens) (P08684 whole entry, looked up): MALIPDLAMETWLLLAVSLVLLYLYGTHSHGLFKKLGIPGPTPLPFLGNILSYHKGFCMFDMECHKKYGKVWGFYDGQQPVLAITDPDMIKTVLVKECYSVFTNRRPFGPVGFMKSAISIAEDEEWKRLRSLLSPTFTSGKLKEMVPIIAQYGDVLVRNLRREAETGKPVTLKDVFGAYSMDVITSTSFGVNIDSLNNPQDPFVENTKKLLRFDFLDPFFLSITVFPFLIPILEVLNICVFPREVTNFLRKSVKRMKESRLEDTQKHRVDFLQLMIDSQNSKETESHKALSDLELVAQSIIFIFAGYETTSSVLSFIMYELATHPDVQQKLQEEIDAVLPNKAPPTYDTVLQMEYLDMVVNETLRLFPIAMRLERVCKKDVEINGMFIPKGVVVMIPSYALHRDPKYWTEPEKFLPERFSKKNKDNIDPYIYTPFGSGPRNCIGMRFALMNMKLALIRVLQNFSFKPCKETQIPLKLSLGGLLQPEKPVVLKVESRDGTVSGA
Sequence of Lysosomal acid glucosylceramidase (Homo sapiens) (P04062 whole entry, looked up): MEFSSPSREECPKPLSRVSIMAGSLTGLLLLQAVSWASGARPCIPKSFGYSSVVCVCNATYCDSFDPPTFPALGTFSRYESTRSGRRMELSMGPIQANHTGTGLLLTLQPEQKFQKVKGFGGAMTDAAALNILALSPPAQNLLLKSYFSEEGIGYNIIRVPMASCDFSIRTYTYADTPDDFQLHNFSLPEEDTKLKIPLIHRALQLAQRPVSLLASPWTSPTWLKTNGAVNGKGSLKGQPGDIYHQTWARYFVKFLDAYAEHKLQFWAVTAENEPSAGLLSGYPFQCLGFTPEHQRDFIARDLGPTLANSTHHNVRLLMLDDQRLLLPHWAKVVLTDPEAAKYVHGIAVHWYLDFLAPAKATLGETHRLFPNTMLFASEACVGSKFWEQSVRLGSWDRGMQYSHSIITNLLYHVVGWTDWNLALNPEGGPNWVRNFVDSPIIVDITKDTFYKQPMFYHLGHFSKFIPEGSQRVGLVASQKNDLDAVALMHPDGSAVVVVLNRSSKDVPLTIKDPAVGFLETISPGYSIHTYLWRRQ
Sequence of Cytochrome P450 2C19 (Homo sapiens) (P33261 whole entry, looked up): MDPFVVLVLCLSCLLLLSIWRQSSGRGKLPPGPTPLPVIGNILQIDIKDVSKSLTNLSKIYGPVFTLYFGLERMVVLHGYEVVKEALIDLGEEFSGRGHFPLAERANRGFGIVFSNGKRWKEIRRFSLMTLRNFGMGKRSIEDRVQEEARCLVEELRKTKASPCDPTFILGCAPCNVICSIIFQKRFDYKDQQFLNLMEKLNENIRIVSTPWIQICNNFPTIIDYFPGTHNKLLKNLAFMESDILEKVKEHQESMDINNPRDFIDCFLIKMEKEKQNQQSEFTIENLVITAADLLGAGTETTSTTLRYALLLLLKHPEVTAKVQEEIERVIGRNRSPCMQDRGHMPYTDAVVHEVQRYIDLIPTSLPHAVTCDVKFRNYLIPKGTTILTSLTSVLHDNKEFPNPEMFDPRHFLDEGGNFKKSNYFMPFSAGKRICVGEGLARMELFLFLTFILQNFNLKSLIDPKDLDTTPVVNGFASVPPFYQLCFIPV
Sequence of Cytochrome P450 2D6 (Homo sapiens) (P10635 whole entry, looked up): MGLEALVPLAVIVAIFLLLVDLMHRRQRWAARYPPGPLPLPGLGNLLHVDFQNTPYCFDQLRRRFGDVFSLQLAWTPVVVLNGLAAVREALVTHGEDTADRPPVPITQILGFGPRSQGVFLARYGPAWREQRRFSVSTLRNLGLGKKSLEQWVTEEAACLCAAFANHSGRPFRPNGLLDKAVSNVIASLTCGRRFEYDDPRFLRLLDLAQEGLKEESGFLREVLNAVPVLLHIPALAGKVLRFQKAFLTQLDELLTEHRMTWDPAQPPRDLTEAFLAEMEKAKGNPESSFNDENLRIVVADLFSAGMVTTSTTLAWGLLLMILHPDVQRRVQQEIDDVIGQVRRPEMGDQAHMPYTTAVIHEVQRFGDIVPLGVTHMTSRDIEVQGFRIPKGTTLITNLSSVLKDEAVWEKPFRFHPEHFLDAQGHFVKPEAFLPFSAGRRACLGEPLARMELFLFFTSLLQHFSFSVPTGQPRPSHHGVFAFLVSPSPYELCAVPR

`CC(C)NC(=O)N1CCCC2(CCN(S(=O)(=O)c3ccccc3)CC2)C1`: the values for the Potency in test [1], in [6] and in test [10] were > 11.4 µM (inactive), > 46 µM (inactive) and 0.316 µM (active), respectively. Further, the activity change, negative = inhibition in test [2] was -4.26% (inactive); in [4], -5.06% (inactive); in [11], 4.51% (inactive). For the same compound, the Potency entry in [3], in [8], in test [9] and in [12] was “inactive” each time. Besides, the activity, negative = inhibition in test [5] was -5.18% (inactive). Further, in test [7], the outcome was inactive. For the same compound, the max response is 20% in test [11] (setting [14]) and 26.7% in test [11] (setting [15]).

Turning to `COC(=O)N1CCC2(CCCN(C(=O)Nc3cccc(F)c3)C2)CC1`, the Potency in test [1] is > 11.4 µM (inactive); in test [6] it was > 46 µM (inactive). The activity change, negative = inhibition is -3.15% (inactive) in test [2], -20.9% (inactive) in [4] and -17.4% (inactive) in [11]. Also, the Potency result in [3], in test [8], in test [9] and in test [12] was “inactive” in each case. In test [5], the activity, negative = inhibition is -5.21% (inactive). Also, in test [7], the compound was called inactive. Moreover, the max response in test [11] (setting [14]) is -0.146%; in test [11] (setting [15]) it was -17.1%.

Consider `COc1ccc(NC(=O)N2CCCC3(CCN(C(=O)c4cnccn4)CC3)C2)cc1`, for which the Potency in [1] is > 11.4 µM (inactive); in [6], > 46 µM (inactive). Also, the activity change, negative = inhibition was -0.971% (inactive) in test [2], 1.32% (inactive) in [4] and 4.77% (inactive) in test [11]. The Potency entry in [3], in [8], in [9] and in test [12] was “inactive” each time. In addition, the activity, negative = inhibition in test [5] is -7.92% (inactive). For the same compound, in test [7], the compound was classed as inactive. The max response in test [11] (setting [14]) was found to be 1.78%; in [11] (setting [15]), 8.5%.

With `O=C(c1ccco1)N1CCC2(CCCN(C(c3ccccc3)c3ccccc3)C2)CC1`, the Potency in [1] was > 11.4 µM (inactive); in [3], 15.8 µM (active); in test [6], > 46 µM (inactive). The activity change, negative = inhibition in test [2] was 26.1% (inactive); in test [4], -80.8% (active); in test [11], 2.05% (inactive). Moreover, in test [5], the activity, negative = inhibition was 19.8% (inactive). Besides, in test [7], the call was inactive. Further, the Potency result in test [8], in test [9] and in [12] was “inactive” each time. Besides, the max response worked out at 10.3% in [11] (setting [14]) and 13.5% in test [11] (setting [15]).

Take `CN(C)c1ncc2ncc(=O)n(Cc3ccc(F)cc3)c2n1`: the Potency in test [1] is > 11.4 µM (inactive); in [3] it was 3.98 µM (active); in test [6], > 46 µM (inactive); in test [13], 3.16 µM (active). Further, the activity change, negative = inhibition is -9.88% (inactive) in [2], 4.28% (inactive) in test [4] and 2.54% (inactive) in [11]. Also, the activity, negative = inhibition in test [5] was -10.9% (inactive). For the same compound, the call in [7] was inactive. The Potency entry in [8], in test [9] and in [12] was “inactive” in each case. Moreover, the max response in test [11] (setting [14]) turned out to be 6.58%; in [11] (setting [15]), 11.9%.

Regarding `CS(=O)(=O)N1CCC[C@@]2(CCN(Cc3nccs3)C2)C1`, the Potency in test [1] was > 11.4 µM (inactive); in [6], > 46 µM (inactive). The activity change, negative = inhibition in test [2] was -5.88% (inactive); in test [4], 5.31% (inactive); in [11], 7.12% (inactive). Moreover, the Potency result in test [3], in [8], in test [9] and in [12] was “inactive” in each case. For the same compound, the activity, negative = inhibition in test [5] is 4.77% (inactive). For the same compound, the compound was called inactive in test [7]. Further, the max response in [11] (setting [14]) stood at 9.38%; in [11] (setting [15]), 20.5%.

For the compound `O=C(c1cnccn1)N1CCC2(CCCN(c3ccccc3)C2)CC1`, the Potency in [1] was > 11.4 µM (inactive); in test [6], > 46 µM (inactive); in test [13], 0.501 µM (active). In addition, the activity change, negative = inhibition in test [2] was 13.8% (inactive); in test [4] it was 5.12% (inactive); in [11], 4.73% (inactive). Further, the Potency result in test [3], in test [8], in test [9] and in test [12] was “inactive” each time. Also, in [5], the activity, negative = inhibition is -11.6% (inactive). Besides, the compound was classed as inactive in test [7]. For the same compound, the max response in test [11] (setting [14]) amounted to 21.1%; in test [11] (setting [15]) it was 29.2%.
